PubChem BioAssay AID602233 (National Center for Advancing Translational Sciences (NCATS), 2012)
The whole screen tested about 380,000 compounds, of which about 170 (0.045%) were called active. Calls come from the whole dose curve; as a rule, active = well fitted inhibition curve with a large enough effect; inconclusive = small, poorly fitted or top-dose-only effect; inactive = no such curve, though single readings can be large or run the other way. Many of the other results were omitted from the sample, so actives are more common in it than they were.

Molecular target: Phosphoglycerate kinase, glycosomal (Trypanosoma brucei brucei) (UniProt P07378)
Sequence (P07378 whole entry, looked up): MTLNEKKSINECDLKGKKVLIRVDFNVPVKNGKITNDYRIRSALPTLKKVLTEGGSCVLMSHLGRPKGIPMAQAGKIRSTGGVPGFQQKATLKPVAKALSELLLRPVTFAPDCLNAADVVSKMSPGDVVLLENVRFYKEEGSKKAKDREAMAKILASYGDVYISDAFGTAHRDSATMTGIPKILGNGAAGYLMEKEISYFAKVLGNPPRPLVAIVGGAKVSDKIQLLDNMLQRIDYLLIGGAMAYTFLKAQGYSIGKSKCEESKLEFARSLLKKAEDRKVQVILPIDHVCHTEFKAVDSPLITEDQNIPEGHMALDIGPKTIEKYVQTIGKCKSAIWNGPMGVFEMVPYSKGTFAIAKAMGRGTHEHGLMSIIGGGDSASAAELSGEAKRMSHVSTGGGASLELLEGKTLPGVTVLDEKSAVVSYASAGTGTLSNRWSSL
Experiment: qHTS Assay to Find Inhibitors of Phosphoglycerate Kinase; note: nearly all actives have a fitted effect of over 60% in size
Settings: PGK/GAPDH coupled, Kinase-Glo luminescence, 60 min; series mostly up to 57.5 µM; activity change, negative = inhibition: at the top concentration
Outline: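 Luminescent ATP detection (Kinase-Glo Plus) follows a 60-minute room-temperature incubation, with wells lacking PGK as controls. Buffer: 100 mM TEA (pH 7.6), 5 mM MgCl2, 0.01% Tween-20. Coupling enzyme GAPDH (100 nM final) supplies unstable 1,3-BPG in-well.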
% is set by controls: 0 for no effect and ±100 for the full control effect.

Activity change, negative = inhibition, inactive:
CCCC(=O)Nc1cc(C(=O)NCc2ccc(OC)cc2)ccc1S(=O)(=O)c1ccc(Cl)cc1 3.14%
CC1=C(C(=O)OCC(C)C)C(c2ccc(OCc3ccccc3)cc2)N2C(=O)CCSC2=N1 (stereo unspecified) 10.3%
O=C(/C=C/c1cn(CC(O)CN2CCc3ccccc32)c2ccccc12)c1ccc(Br)cc1 (stereo unspecified) -0.876%
O=C(Nc1ccc(C(=O)OCc2cc(=O)n3nc(C4CC4)sc3n2)cc1)c1ccc(F)cc1 -0.294%
Cc1ccc(N(CC(=O)NCC(C)c2ccccc2)S(=O)(=O)N(C)C)cc1 (stereo unspecified) -4.73%
CCc1nnc2c3ccccc3nc(N3CCN(c4ccc(C)cc4C)CC3)n12 -2.29%
O=C(C1CCCN(S(=O)(=O)c2cccc3nonc23)C1)N1CCN(c2ccccc2F)CC1 (stereo unspecified) 0.227%
COc1ccc(SCc2cc(=O)c3ccc(C)c(C)c3[nH]2)cc1 -6.17%
Cc1ccc(-c2nc(Cn3c(=O)cc(-c4ccccc4)c4c(C)nn(C)c43)c(C)o2)cc1 -5.33%
CC(C)c1ccc(NC(=O)CN(C)S(=O)(=O)c2ccc3c(c2)c(=O)n(C)c(=O)n3C)cc1 3.59%
Cc1ccc2nc(-c3ccc(O)cc3)c(Nc3ccc4c(c3)OCO4)n2c1 0.889%
CC(C)Oc1ccc(CNC(=O)C2CCN(c3nc4ccccc4n(C)c3=O)CC2)cc1 3.34%
COc1cccc(C(=O)Nc2ccc(-c3cc(C(F)(F)F)nn3-c3ccccc3)cc2)c1 6.52%
Cc1ccccc1C(=O)Nc1nnc(S(=O)(=O)N(C)c2ccc(Cl)cc2)s1 -7.58%
O=C(COc1ccc(Cl)cc1)N(Cc1ccco1)Cc1ccco1 -6.16%

outcome, inactive:
CCN(Cc1ccccc1)C(=O)c1cn(-c2cccc(OC)c2)c(=O)c2ccccc12
COc1ccccc1C1C(C(=O)N2CCCCC2)=C(C)Nc2nc3ccccc3n21 (stereo unspecified)
O=C(CC1N=C2c3ccccc3N=C(SCc3cccc(Cl)c3)N2C1=O)NCc1ccc2c(c1)OCO2 (stereo unspecified)
COc1ccc(OC)c(-c2nc(C(N)=O)c3c(n2)n(-c2ccc4c(c2)OCO4)c(=O)n3C)c1
COc1cc(Nc2nc(-c3ccc(OC)c(OC)c3)nc3ccccc23)cc(OC)c1
COC(=O)c1c(NC(=O)C(C)Oc2ccc(Cl)c(C)c2)sc(C)c1C (stereo unspecified)
